The record followed here is PubChem BioAssay (NCI).

Holding throughout (experiment): NCI-60 one-dose screen, 48 h (100 = growth as untreated, 0 = no growth, -100 = all killed)
Holding throughout (details): 10 µM

Test [1] concerns NCI-H23 lung.
Test [2] relates to NCI-H322M lung.
Test [3] concerns HOP-62 NSCLC.
For test [4], the system named is NCI-H460 lung.
Test [5] concerns HOP-92 NSCLC.
Test [6] concerns NCI-H522 lung.
Test [7] deals with A549/ATCC NSCLC.
Test [8] relates to 786-0 renal.
Test [9] deals with COLO 205 colon.

About 83,000 compounds went through this panel and 20% of them were active in at least one assay; those are over-represented in the sample as a whole.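 Percent growth is the endpoint: 0 to 100 indicates growth inhibition (40 means 60% inhibition), 0 means no net growth, and negative values indicate cell death.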 A number with no mark means an inactive call. Active and inactive are the calls of the source. Rule for the calls: active = growth percent below 10; inactive = the rest.

Consider `COc1ccc(-c2nc(Nc3ccccc3S(N)(=O)=O)c3ccccc3n2)cc1`, for which the growth was -0.0975% (active) in test [1]; 35.1% in test [2]; 77.7% in test [3]; -24.9% (active) in test [4]; 4.23% (active) in [5]; 59.7% in test [6]. In addition, the growth in [7] was -2.67% (active); in [8], -16.5% (active); in [9], 75.9%.
For the compound `Brc1ccc(/C=N/Nc2ncnc3sc4c(c23)CCN(Cc2ccccc2)C4)cc1`, the growth was 91.8% in test [1]; 94.1% in [2]; 103% in [3]; 14% in test [4]; 67% in [5]; 90.4% in test [6]. Moreover, the growth is 74.2% in test [7], 48.5% in test [8] and 34.8% in test [9].
Turning to `COc1ccc2[nH]cc(/C=N/Nc3cccc(Cl)n3)c2c1`, the growth in test [1] is 64.2%; in test [2], 71.2%; in [3], 59.3%; in test [4], 47.3%; in test [5], 27%; in test [6], 27.1%. The growth in test [7] is 69.8%; in test [8] it was 25.4%; in [9] it was 57.5%.
Regarding `O=C(NO)c1ccc(-c2nc3ccc4[nH]ncc4c3c3c2CCCC3)cc1`, the growth was -56.7% (active) in test [1]; -1.64% (active) in test [2]; 0.238% (active) in [3]; -43.4% (active) in test [4]; -16.6% (active) in test [5]; -43% (active) in test [6]. Moreover, the values for the growth in [7], in [8] and in test [9] were 6.83% (active), -8.73% (active) and -20.1% (active), respectively.
On to `CN(C)c1ccc(/C=C/c2nc3ccccc3c(=O)n2CC(=O)Nc2ccccc2)cc1`, for which the growth is 58.8% in test [1]; 48.6% in test [2]; 37.3% in test [3]; 16.8% in [4]; 15.3% in test [5]; 48.7% in test [6]. Also, the growth in [7] is 33.6%; in test [8], 20.1%; in [9], 69.6%.
With `COc1ccc([C@H]2C(C(=O)c3ccc(Cl)cc3)C3(N[C@@H]2c2ccccc2)C(=O)Nc2ccc(Cl)cc23)cc1` (stereo partly drawn), the growth in test [1] is -56.2% (active); in test [2] it was 20%; in [3], -57.2% (active); in test [4], -11.7% (active); in [5], -26.7% (active); in [6] it was -1.74% (active). Further, the growth was 18.2% in test [7], -12% (active) in test [8] and -89.5% (active) in test [9].
Take `O=C(O)CCCCCCCCCCN1C(=O)/C(=C/c2cnc(-c3ccccc3)s2)SC1=S`: the growth was 55.9% in [1]; 80.6% in test [2]; 115% in test [3]; 29.6% in test [4]; 52.1% in [5]; 38.2% in test [6]. Besides, the growth is 46.1% in test [7], 79.3% in test [8] and 141% in test [9].
In the case of `O=C(Nc1cccc([N+](=O)[O-])c1)Nc1cccc([N+](=O)[O-])c1`, the growth was 65.5% in [1]; 89.2% in test [2]; 92.7% in test [3]; 70.5% in [4]; 80.4% in test [5]; 64.8% in test [6]. In addition, the results for the growth in [7], in [8] and in test [9] were 82.2%, 74% and 121%, respectively.
`O=c1[nH]c2ccc(Cl)cc2cc1CSc1ccc(Nc2nccc(-c3ccc(Cl)cc3)n2)cc1`: the growth in test [1] was 62.1%; in [2], 90.8%; in [3], 93.8%; in test [4] it was -27.6% (active); in [5], 82.1%; in test [6], 33.3%. Further, the growth is -41.8% (active) in test [7], 75.2% in test [8] and 4.59% (active) in test [9].
On to `Cc1cc(C)cc(Oc2cccc(-c3c(C)nnn3C3CCN(CCN(C)C)CC3)n2)c1`, for which the growth is 34.5% in test [1]; 40% in test [2]; 42.5% in test [3]; 51.1% in test [4]; -9.61% (active) in [5]; -15.7% (active) in test [6]. The figures for the growth in [7], in test [8] and in [9] were 30.3%, 22.3% and -74% (active), respectively.
Regarding `C[C@H]1[C@H](C)CC[C@]2(COC(=O)CCC(=O)NCC#CCN3CCNCC3)CC[C@]3(C)C(=CC[C@@H]4[C@@]5(C)CCCNC(C)(C)[C@@H]5CC[C@]43C)[C@H]12`, the growth was 44.1% in [1]; 77.2% in test [2]; 60.8% in test [3]; 9.64% (active) in [4]; 14.4% in test [5]; 59% in [6]. Moreover, the results for the growth in test [7], in test [8] and in test [9] were 51.6%, 55.1% and -76.9% (active), respectively.
With `O=C1Nc2cc(-c3ccc(NC(=O)c4cccs4)cc3)ccc2/C1=C/c1ccc[nH]1`, the growth in test [1] is 66.4%; in test [2], 99.3%; in test [3] it was 98.3%; in [4], 83%; in test [5] it was 104%; in test [6], 79.4%. Also, the growth in [7] was 81.7%; in test [8] it was 98.5%; in test [9] it was 99.7%.
`C=CC(=O)Nc1ccc(C(=O)/C=C/c2ccc(N(C)CCF)cc2)c(O)c1`: the growth was -26.7% (active) in test [1]; 25.6% in test [2]; -27.5% (active) in test [3]; -9.21% (active) in test [4]; -3.32% (active) in test [5]; -76.9% (active) in test [6]. For the same compound, the results for the growth in test [7], in test [8] and in test [9] were -60.7% (active), -42.2% (active) and -69.1% (active), respectively.
In the case of `Cc1cc(C(F)(F)F)ccc1C(=O)Nc1sc2c(c1C#N)CCC(=O)C2`, the growth in test [1] was -28.3% (active); in [2], 29.8%; in test [3], 1.05% (active); in [4], 4.71% (active); in [5], -64.4% (active); in test [6], -62.9% (active). The growth in [7] is 30%; in test [8], 12.7%; in test [9], -94.4% (active).
As to `O=C1Nc2ccc(Cl)cc2/C1=C/c1cccc(OCc2ccccn2)c1`, the growth in test [1] was 15.4%; in [2], 40.1%; in test [3] it was 52.1%; in test [4], -16.2% (active); in [5] it was -6.11% (active); in test [6], -75.5% (active). Also, the growth in test [7] is 40.1%; in test [8] it was -14.4% (active); in test [9], -45.9% (active).
`COc1ccc(C(=O)Nc2ccc(-c3ccc4c(c3)NC(=O)/C4=C\c3ccc[nH]3)cc2)cc1`: the growth was 41.5% in test [1]; 86.6% in test [2]; 63.1% in test [3]; 14.9% in [4]; 97.5% in test [5]; 64.2% in [6]. Moreover, the growth in [7] is 74.4%; in [8], 20.4%; in [9], 48.1%.
As for `COc1ccc2c(c1)N=C(C(=O)O)/C2=C/c1sc(Nc2ccc(O)cc2)nc1O`, the growth in test [1] was 71.6%; in test [2], 92.5%; in test [3] it was 80.9%; in test [4] it was 82.3%; in test [5] it was 68.3%; in test [6] it was 33.7%. In addition, the growth in [7] is 96.2%; in test [8] it was 78.9%; in [9], 89.2%.
With `CCN(CC)CCOc1ccc(C(=C(C)c2ccccc2)c2ccc(OCCN(CC)CC)cc2)cc1`, the growth was 19.9% in test [1]; 31.1% in test [2]; -44.3% (active) in [3]; 4.41% (active) in test [4]; -21.3% (active) in [5]; 3.11% (active) in test [6]. The growth was 15.2% in test [7], -51.6% (active) in [8] and -88.2% (active) in [9].
For the compound `Cc1cc(=O)oc2cc(OCCCCOc3ccc(/C=C/C(=O)Nc4cccc(Cl)c4)cc3)ccc12`, the growth in test [1] is 57.2%; in test [2] it was 87.4%; in test [3] it was 54.9%; in test [4], 54.4%; in test [5], 50.9%; in test [6], 60.3%. For the same compound, the growth was 55.4% in test [7], 54.7% in test [8] and 62.3% in test [9].
As to `NC(=Nc1ccc(OCCCCCCCCn2ccnn2)cc1)c1ccccc1`, the growth in test [1] is 20.1%; in [2], 60.3%; in [3], 18.2%; in test [5], 74.2%; in [7], 24.4%; in [8] it was 45.7%.
`O=C(NO)c1ccc(CNC(=O)[C@H]2Cc3c([nH]c4ccccc34)[C@H](c3ccc(Cl)cc3)N2)cc1`: the growth in test [1] is -50.8% (active); in [2], 28.5%; in test [3], 2.45% (active); in [4], 10.3%; in test [5] it was -17.1% (active); in [6], -35.2% (active). Further, the growth in test [7] was 24.5%; in test [8], 22.6%; in [9], -82.7% (active).
For `Nc1nc(Nc2ccc(Cl)cc2)nn1Cc1cccc(Br)c1`, the growth in test [1] is 31.7%; in test [2], 44.7%; in test [3], 52.5%; in test [4] it was 17.9%; in test [5], -9.09% (active); in test [6], 27.6%. Besides, the growth in [7] was 45%; in test [8], 37.4%; in test [9] it was 24.7%.
For `COc1ccc(C(=O)/C=C/c2cc(C(F)(F)F)cc(C(F)(F)F)c2)cc1S(N)(=O)=O`, the growth in test [1] is -86.1% (active); in test [2] it was -73.8% (active); in [3], -44.7% (active); in [4] it was -24% (active); in test [5], -37.9% (active); in test [6], -67.7% (active). The growth is -11.7% (active) in test [7], -69.2% (active) in test [8] and -66.1% (active) in [9].
`CC(=O)c1ccc(NC(=O)NCn2c(=O)[nH]c3ccccc3c2=O)cc1`: the growth in [1] is 103%; in test [2] it was 93.8%; in test [3], 96.3%; in [4], 112%; in test [5], 79.5%; in test [6], 90.2%. Further, the growth in [7] is 97.7%; in test [8], 102%; in test [9], 109%.
On to `COc1ccc(-c2nc(S(=O)(=O)c3ccccc3)c(S(C)(=O)=O)o2)cc1`, for which the growth in [1] is 3.05% (active); in test [2], 101%; in test [3], 96.7%; in [4], 75.9%; in test [5], -60.8% (active); in test [6] it was -97.2% (active). For the same compound, the growth in test [7] was 88.7%; in [8], -16.9% (active); in test [9], -85.6% (active).
`O=c1[nH]c2ccc(Cl)cc2cc1CSc1ccc(Nc2nccc(-c3ccc4ccccc4c3)n2)cc1`: the growth in test [1] was 81.9%; in test [2], 95.5%; in [4] it was 20.8%; in [5], 88.1%; in test [6], 80.5%; in test [7], 22.7%. Further, the growth in test [8] was 64.8%; in [9], 31.8%.
Turning to `O=c1oc2ccc(-c3ccc(F)cc3F)cc2c(=O)n1-c1ccc(F)c(Cl)c1`, the growth in test [1] is -49.8% (active); in test [2], -1.73% (active); in [3], -25.9% (active); in [4], -0.567% (active); in test [5], -22% (active); in [6], -17.7% (active). For the same compound, the growth in [7] was 8.87% (active); in test [8], 7.54% (active); in test [9] it was 7.64% (active).
For the compound `C=C(C)[C@@H]1CC[C@]2(C(=O)OC)CC[C@]3(C)[C@H](CC[C@@H]4[C@@]5(C)CC[C@H](N)C(C)(C)[C@@H]5CC[C@]43C)[C@@H]12`, the growth in test [1] is -94.8% (active); in test [2], -96.5% (active); in test [3], -81.6% (active); in test [4] it was -53.7% (active); in [5], -68.9% (active); in test [6] it was -77.8% (active). Moreover, the growth in test [7] was -86.9% (active); in test [8] it was -98% (active); in [9] it was -68.9% (active).
